{"source": "PubChem BioAssay (NCATS)", "note": "Results filed as inconclusive are left out. Activity calls are given as the source filed them. The call rests on the fitted dose curve; in most records, active means well fitted cell-killing curve with a large enough effect; inconclusive means small, poorly fitted or top-dose-only effect, or effect the other way; inactive means no such curve, though single readings can be large or run the other way. Non-standard residues stand in square brackets, D forms with d. Residues, ends and D or L forms follow the SMILES beside them. *: point of attachment. Nva = CCC[C@H](N)C(=O)O; Cbz = O=C(OCc1ccccc1)*", "data": [{"assay": "Quantitative High-Throughput drug screen in 47 multiple myeloma cell lines against the NCATS MIPE library collection: KMM1_JCRB cell viability assay (AID 1918960); further: nearly all actives have a fitted effect of over 30% in size; further: potency means the concentration at half of the fitted maximal effect", "details": "KMM1 myeloma viability, CellTiter-Glo ATP luminescence, 48 h; series mostly up to 45.8 µM", "excerpt": "PI: Beverly A. Mock Ph.D.\nLaboratory of Cancer Biology and Genetics,\nCenter for Cancer Research, National Cancer Institute,\nNational Institute of Health, Bethesda, Maryland\nDrug resistance and disease progression are common in multiple myeloma (MM) patients, underscoring the need for new therapeutic combinations. […] We hypothesized that effective combinations would reduce MYC expression and enhance p16 activity. […] These preclinical data identify potentially useful drug combinations for evaluation in drug-resistant MM and reveal potential mechanisms of combined drug sensitivity.\nDescribed herein is the primary MIPE qHTS used to cherrypick compounds. Validated compounds were then further tested for potential synergistic activiy.\n[1] Peat TJ, Gaikwad SM, Dubois W, Gyabaah-Kessie N, Zhang S, Gorjifard S, Phyo Z, Andres M, Hughitt VK, Simpson RM, Miller MA, Girvin AT, Taylor A, Williams D, D'Antonio N, Zhang Y, Rajagopalan A, Flietner E, Wilson K, Zhang X, Shinn P, Klumpp-Thomas C, McKnight C, Itkin Z, Chen L, Kazandijian D, Zhang J, Michalowski AM, Simmons JK, Keats J, Thomas CJ, Mock BA. Drug combinations identified by high-throughput screening promote cell cycle transition and upregulate Smad pathways in myeloma. Cancer Lett. 2023 Aug 1;568:216284. doi: 10.1016/j.canlet.2023.216284. Epub 2023 Jun 24. PMID: 37356470; PMCID: PMC10408729.\nSEQUENCE No. (e.g., 1, 2, 3, etc.); […] (e.g., Cells, Incubation, Reagent, etc.); VALUE and DESCRIPTION.\n1; Cells; 5 uL; white, solid bottom 1536-well Greiner assay plate.\n2; Compounds; 23 nL; Kalypsis pin tool (Wako USA) equipped with a 1536-well pin head to transfer to the assay plates.\n3; Incubation; 48 hours; 37C incubation.\n4; Reagent;5uL; CellTiter Glo (Promega).\n5; Detector; 425V; Luminescence; Viewlux PerkinElmer.\nNOTES (numbers refer to Sequence numbers above)\n1. The cell-based screening methods employed in this study were like those previously published. Briefly, the corresponding myeloma cell lines were screened in 1,536-well plates with 500 cells, 5-uL per well for inhibition of cell viability (assessed by measuring ATP levels with CellTiterGlo).\n2. NCATS MIPE 4.0 library of approved and investigational drugs were added using the Kalypsis pin tool. Wells treated with DMSO only for 100% viability and media only cells for 0% viability were used as controls.\n3. The assay plates were covered and incubated for 48 hours in a 37C, 5% CO2 incubator with controlled humidity.\n4. After 48 hours, CellTilter-GloTM luminescent substrate mix (Promega) reagent was added to the assay plate and plates we incubated for 5 min at room temperature.\n5. Signal was measured as median relative luminescence units on a ViewLux (PerkinElmer) multiplate reader.\n[1] Heske CM, Davis MI, Baumgart JT, Wilson K, Gormally MV, Chen L, Zhang X, Ceribelli M, Duveau DY, Guha R, Ferrer M, Arnaldez FI, Ji J, Tran HL, Zhang Y, Mendoza A, Helman LJ, Thomas CJ. Matrix Screen Identifies Synergistic Combination of PARP Inhibitors and Nicotinamide Phosphoribosyltransferase (NAMPT) Inhibitors in Ewing Sarcoma. Clin Cancer Res. 2017 Dec 1;23(23):7301-7311. doi: 10.1158/1078-0432.CCR-17-1121. Epub 2017 Sep 12. PMID: 28899971; PMCID: PMC6636827.", "values": [{"smiles": "COc1cc2c(Nc3ccc(Cl)c(Cl)c3F)ncnc2cc1OCC1C[C@@H]2CN(C)C[C@H]2C1", "Potency": "18700 nM (active)"}, {"smiles": "C[C@H]1C[C@H]2[C@@H]3CCC4=CC(=O)C=C[C@]4(C)[C@@H]3C(=O)C[C@]2(C)[C@@]1(O)C(=O)CO", "Potency": "inactive"}, {"smiles": "CCC[C@@H](C=O)NC(=O)[C@H](CC(C)C)NC(=O)[C@H](CC(C)C)NC(=O)OCc1ccccc1", "note": "(Cbz-Leu-Leu-[Nva]-aldehyde)", "Potency": "235 nM (active)"}, {"smiles": "O=C(O)C[C@H](O)C[C@H](O)C=Cc1c(C2CC2)nc2ccccc2c1-c1ccc(F)cc1", "Potency": "5900 nM (active)"}, {"smiles": "Nc1ccn(C2CO[C@H](CO)O2)c(=O)n1", "note": "(stereo not given in full)", "Potency": "inactive"}, {"smiles": "C#C[C@]1(O)CC[C@@H]2[C@@H]3CCC4=CC(=O)CC[C@@H]4[C@H]3CC[C@@]21CC", "Potency": "inactive"}, {"smiles": "CCNC(=O)Nc1ccc(-c2nc3c(c(N4CCOC[C@H]4C)n2)CCN(C2COC2)C3)cc1", "Potency": "332 nM (active)"}, {"smiles": "N#CC(=C(O)c1ccc(Cl)cc1Cl)c1nc2cc(Cl)ccc2c(=O)[nH]1", "Potency": "inactive"}, {"smiles": "Nc1ccc(C(=O)Nc2cccc(-c3nc(N4CCOCC4)c4oc5ncccc5c4n3)c2)cn1", "Potency": "418 nM (active)"}, {"smiles": "CCN(CC)CCNC(=O)c1c(C)[nH]c(C=C2C(=O)Nc3ccc(F)cc32)c1C", "Potency": "3820 nM (active)"}, {"smiles": "CCOC(=O)N1CCN([N+]([O-])=NOc2ccc([N+](=O)[O-])cc2[N+](=O)[O-])CC1", "Potency": "10500 nM (active)"}, {"smiles": "NC1=N[C@H]2[C@H](CS[C@H]2CCCCC(=O)O)N1", "Potency": "inactive"}, {"smiles": "CC(C)C[C@H](NC(=O)[C@@H](NC(=O)c1cccc(-c2ccccc2)n1)[C@@H](C)O)B(O)O", "Potency": "7.4 nM (active)"}, {"smiles": "COC[C@H](NC(=O)c1cnc(C)s1)C(=O)N[C@@H](COC)C(=O)N[C@@H](Cc1ccccc1)C(=O)[C@@]1(C)CO1", "Potency": "33.2 nM (active)"}, {"smiles": "C=CC(=O)Nc1cccc(Nc2nc(NC3CCC(N(C)C)CC3)nc3c2ncn3C(C)C)c1", "note": "(stereo not given)", "Potency": "13.2 nM (active)"}, {"smiles": "CN(C)c1ccc2cc(C(=O)N[C@@H](CCCN=C(N)CCl)C(=O)NCc3ccccc3)ccc2c1", "Potency": "1320 nM (active)"}, {"smiles": "C[C@H](NC(=O)C(C#N)=Cc1cccc(Br)n1)c1ccccc1", "Potency": "10500 nM (active)"}, {"smiles": "CC(C)Oc1ccc(C(=O)N[C@H](CNC(=O)CN(C)C)Cc2ccc(-c3cn4cccc([C@H](C)O)c4n3)cc2)cc1Cl", "Potency": "209 nM (active)"}, {"smiles": "C[C@H](NCc1ccc2c(c1)nc(NC(=O)c1ccc(-c3cn[nH]c3)s1)n2CCc1ccccc1)C(C)(C)C", "Potency": "833 nM (active)"}, {"smiles": "Cc1ccc(-n2[nH]c(C)c(N=Nc3cccc(-c4cccc(C(=O)O)c4)c3O)c2=O)cc1C", "Potency": "inactive"}, {"smiles": "COc1cc([C@@H]2c3cc4c(cc3[C@H](O)[C@H]3COC(=O)[C@@H]23)OCO4)cc(OC)c1OC", "Potency": "83.3 nM (active)"}, {"smiles": "O=C1c2c(O)cccc2[C@@H]([C@@H]2O[C@H](CO)[C@@H](O)[C@H](O)[C@H]2O)c2cc(CO)cc(O)c21", "Potency": "inactive"}, {"smiles": "CC[C@H]1OC(=O)[C@H](C)[C@@H](O[C@H]2C[C@@](C)(OC)[C@@H](O)[C@H](C)O2)[C@H](C)[C@@H](O[C@@H]2O[C@@H](C)C[C@H](N(C)C)[C@@H]2O)[C@](C)(O)C[C@@H](C)C(=O)[C@H](C)[C@@H](O)[C@]1(C)O", "Potency": "inactive"}, {"smiles": "CC(=O)OC[C@@H]1O[C@@H](n2ccc(=O)[nH]c2=O)[C@H](OC(C)=O)[C@H]1OC(C)=O", "Potency": "inactive"}, {"smiles": "CC(C)N1[N]C(=C2C=c3cc(O)ccc3=N2)c2c(N)ncnc21", "Potency": "296 nM (active)"}, {"smiles": "CCC(C=C[C@@H]1OC(=O)C=C[C@H]1C)=C[C@H](C)CC=CC(C)=C[C@@H](C)C(=O)[C@@H](C)[C@H](O)[C@@H](C)CC(C)=CC(=O)O", "Potency": "22 nM (active)"}, {"smiles": "COC1=C(OC)C(=O)C(CC=C(C)CCC=C(C)CCC=C(C)CCC=C(C)CCC=C(C)CCC=C(C)CCC=C(C)CCC=C(C)CCC=C(C)CCC=C(C)C)=C(C)C1=O", "Potency": "inactive"}, {"smiles": "c1cc(N[C@@H]2CCNC2)nc(-c2cnc3ccc(-c4cn[nH]c4)cn23)c1", "Potency": "8330 nM (active)"}, {"smiles": "NC(=O)c1cccc(-c2cccc(OC(=O)NC3CCCCC3)c2)c1", "Potency": "inactive"}, {"smiles": "C[C@@H]1[C@H](C)CC[C@]2(C(=O)O)CC[C@]3(C)C(=CC[C@@H]4[C@@]5(C)C[C@@H](O)[C@H](O)[C@@](C)(CO)[C@H]5CC[C@]43C)[C@@H]12", "Potency": "inactive"}, {"smiles": "CN(C)CC(=O)N1CCC(c2ccc(NC(=O)c3ncc(C#N)[nH]3)c(C3=CCCCC3)c2)CC1", "Potency": "inactive"}, {"smiles": "CC(Oc1ccc(O)cc1)(P(=O)(O)O)P(=O)(O)O", "Potency": "inactive"}, {"smiles": "C[C@H](CCC(=O)O)[C@H]1CC[C@H]2[C@@H]3[C@H](O)C[C@@H]4C[C@H](O)CC[C@]4(C)[C@@H]3CC[C@]12C", "Potency": "inactive"}, {"smiles": "Cc1cncc2cccc(S(=O)(=O)N3CCCN(C(=O)CN)C[C@@H]3C)c12", "Potency": "inactive"}, {"smiles": "CC(C)(C)[C@H](NC(=O)c1ccc(N)c(Cl)c1)C(=O)N1CCC[C@@H]1C(=O)N[C@H](C#N)CC(=O)O", "viability (% of DMSO)": "90.2% [at 3.51 µM] (inactive)"}, {"smiles": "Cc1[nH]c(C=C2C(=O)Nc3ccccc32)c(C)c1CCC(=O)O", "Potency": "13200 nM (active)"}, {"smiles": "CC(C=CC(=O)NO)=C[C@@H](C)C(=O)c1ccc(N(C)C)cc1", "Potency": "209 nM (active)"}, {"smiles": "CCN1CCN(C(=O)N[C@H](C(=O)N[C@@H]2C(=O)N3C(C(=O)O)=C(CSc4nnnn4C)CS[C@@H]23)c2ccc(O)cc2)C(=O)C1=O", "Potency": "inactive"}, {"smiles": "O=C1c2cccc(O)c2C(=O)c2c(O)cc(CO)cc21", "Potency": "inactive"}, {"smiles": "COC(=O)C1C2CC3c4[nH]c5cc(OC)ccc5c4CCN3CC2CC(OC(=O)c2cc(OC)c(OC)c(OC)c2)C1OC", "note": "(stereo not given)", "Potency": "20900 nM (active)"}]}]}
